# Results published in PubChem BioAssay (NCI).
# Where “and” joins values, the source holds several entries; their conditions need not be identical. Equal values may be shown once. This is part of a sample that, as a whole, favours compounds with a hit. Of some 83,000 tested, about 20% had one in any assay.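 Cells were grown in 96-well plates and exposed to the test compound at a single concentration for 48 hours; results are reported as percent growth, with values below 10 considered active.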 A number with no mark means an inactive call. Calls of active or inactive are those of the source.
# System: MDA-MB-468 breast
# Experiment: NCI-60 one-dose screen, 48 h (100 = growth as untreated, 0 = no growth, -100 = all killed)
# Conditions: 10 µM unless noted
row,SMILES,growth
1,COc1ccccc1OCC(O)CO (stereo not given),114% and 92.9%
2,COc1cc(Cn2c(-c3nonc3N)nc3ccccc32)ccc1C,40.9%
3,CCn1c(SCC(=O)N/N=C(\C)c2ccc(Cl)cc2)nc2c1c(=O)n(C)c(=O)n2C,96.6%
4,CCN1CCN(CCNc2nccc(-c3c(-c4ccc(F)c(O)c4)nc4occn34)n2)S1(=O)=O,23.5%
5,COc1cc(NC(=O)c2cncnc2Nc2ccc3c(ccn3Cc3ccccn3)c2)cc(OC)c1,15.6%
6,CS(=O)(=O)Nc1cc(-c2ccc3ncc(C#N)c(NCc4ccccc4F)c3c2)cnc1Cl,-16.8% (active)
7,O=C(O)COc1ccc(Cl)cc1C1CCCCC1,97.6%
8,CCCCn1c(C)nc2cc(Nc3nc(N4CCCCC4)nc4nc[nH]c34)ccc21,36.1%
9,Cc1cc(Nc2ccc(C(=O)N3CCCC3)cc2)nc(NCCCNc2ccnc3cc(Cl)ccc23)n1,40%
10,COc1cc(/C=C/c2c(C(C)=O)c(C)nc3ccccc23)cc(OC)c1OC,-4.86% (active)
11,COc1c(Cl)cc(Cl)c2ccc(C=C3C(=O)NC(=S)NC3=O)nc12,108%
12,CCN(CC)c1cc(N)c(Cc2c(N)cc(N(CC)CC)cc2Cl)c(Cl)c1,-15.8% (active)
13,COc1ccc(-c2cc(-c3ccc(N(C)C)cc3)nc(NC(=O)c3ccncc3)n2)cc1,75.5%
14,COc1ccc2nc(-c3ccc(-c4noc(-c5ccc(Cl)cc5)n4)cc3)[nH]c2c1,37.5%
15,CCCCC/C(C=C(C#N)C#N)=C/c1ccccc1,97.9%
16,Clc1cccc(-c2cc(-c3ccc4c(c3)OCCO4)[nH]n2)c1,6.54% [25 µM] (active)
17,CCCCCCCCCCCCOB(OCCCCCCCCCCCC)OCCCCCCCCCCCC,99.2%
18,CC(C)(C)c1cc(NC(=O)Nc2ccc(-c3cn4c(n3)sc3cc(OCCN5CCOCC5)ccc34)cc2)no1,12.4% and 30.6%
19,C/C(=N/Nc1nc2ccccc2n1C)c1ccccn1,-41.9% (active)
20,Cc1cc(=O)oc2cc(OCCCOc3ccc(/C=C/C(=O)Nc4ccc(Cl)cc4)cc3)ccc12,73.9%

row,SMILES,growth
1,COC(=O)c1c2c(c(C)[n+]([O-])c1C)C(=O)C=C(NCc1ccc(F)c(F)c1)C2=O,-78.4% (active)
2,O=P(O)(O)OCC1OC(n2cnc3c(NCc4ccco4)ncnc32)C(O)C1O (stereo not given),-67% (active)
3,CCCCCCCCCCCC1N=C(N)N=C(N)N1c1cccc(Br)c1 (stereo not given),-92.7% (active)
4,Clc1cccc(/C=N/Nc2nc(N/N=C/c3cccc(Cl)c3)nc(N3CCOCC3)n2)c1,30.8%
5,C=C1C(=O)O[C@H]2[C@H]1CC/C(COC(=O)NCc1cc3ccccc3[nH]1)=C\CC[C@@]1(C)O[C@@H]21,19.3%
6,CN(C)CCCCNc1ccc(NCCCCN(C)C)c2c1C(=O)c1c(O)ccc(O)c1C2=O,96.8%
7,CCOC(=O)C1C(=O)C(=O)N(C(C)C)C1C(=O)OCC (stereo not given),98.4%
8,O=C(Nc1ccccc1-c1nc2ccccc2c(=O)[nH]1)c1cc2ccccc2[nH]1,86.9%
9,COC(=O)/C=C1/SC(N2N=C(c3cccs3)CC2c2ccc(F)cc2)=NC1=O (stereo not given),36.7%
10,O=C(c1ccccc1)N(CCCCl)C(=O)N(CCCCl)C(=O)c1ccccc1,94.2%
11,COc1ccc(-c2nc3ccccn3c2-c2nnc(-c3cc(OC)c(OC)c(OC)c3)o2)cc1,44.3%
12,O=C(Nc1cnc(Nc2ccc(N3CCOCC3)nc2)nc1Oc1ccc(C(F)(F)F)cc1)c1ccncc1,103%
13,CCN(CC)CC[n+]1cc2cc(OC)c(OC)cc2c2ccc3cc4c(cc3c21)OCO4,-27% (active)
14,CCC1CN2C(=N1)c1ccccc1-c1cc(Cl)ccc12 (stereo not given),-7.75% (active)
15,COc1ccc(/C=C2\N=C(c3ccccc3)N(C(=O)c3ccccc3O)NC2=O)cc1,106%
16,Cc1cc(NC(=O)CNc2nc(Oc3ccc(F)cc3)nc(-c3ccc(F)cc3)n2)ccc1Cl,92.5%
17,CCCCn1c(=O)[nH]c(N)c([C@@H]2c3c([nH]c(=O)n(CCCC)c3=O)Oc3ccc4ccccc4c32)c1=O,113%
18,Cc1cc2c(cc1C)NC1=C(N2)OC(c2c3ccccc3cc3ccccc23)C1=O (stereo not given),-18.6% (active)
19,CC(C)C(C)(C)c1ccc(O)cc1,91.1%
20,COc1ccc(-c2nc(Nc3ccc(-c4nc5ccccc5[nH]4)cc3)nc(N3CCOCC3)n2)cc1,-1.23% (active)
